Source: PubChem BioAssay
BoNT-A LC inh2 = inhibitors of Botulinum neurotoxin A light chain protease. hit rate 0.17% among 360,000. multiplex microsphere protease substrate cleavage, flow cytometry. inhibition, % at 10 µM; further: plate controls were buffer without enzyme for full effect and enzyme alone for no effect
Anthrax LF inh2 = inhibitors of Bacillus anthracis lethal factor protease; multiplex microsphere protease cleavage assay, LF; hit rate 0.12% among 360,000; inhibition, % at 10 µM; further: plate controls were buffer without enzyme for full effect and enzyme alone for no effect
Target sequence (P15917 whole entry, looked up): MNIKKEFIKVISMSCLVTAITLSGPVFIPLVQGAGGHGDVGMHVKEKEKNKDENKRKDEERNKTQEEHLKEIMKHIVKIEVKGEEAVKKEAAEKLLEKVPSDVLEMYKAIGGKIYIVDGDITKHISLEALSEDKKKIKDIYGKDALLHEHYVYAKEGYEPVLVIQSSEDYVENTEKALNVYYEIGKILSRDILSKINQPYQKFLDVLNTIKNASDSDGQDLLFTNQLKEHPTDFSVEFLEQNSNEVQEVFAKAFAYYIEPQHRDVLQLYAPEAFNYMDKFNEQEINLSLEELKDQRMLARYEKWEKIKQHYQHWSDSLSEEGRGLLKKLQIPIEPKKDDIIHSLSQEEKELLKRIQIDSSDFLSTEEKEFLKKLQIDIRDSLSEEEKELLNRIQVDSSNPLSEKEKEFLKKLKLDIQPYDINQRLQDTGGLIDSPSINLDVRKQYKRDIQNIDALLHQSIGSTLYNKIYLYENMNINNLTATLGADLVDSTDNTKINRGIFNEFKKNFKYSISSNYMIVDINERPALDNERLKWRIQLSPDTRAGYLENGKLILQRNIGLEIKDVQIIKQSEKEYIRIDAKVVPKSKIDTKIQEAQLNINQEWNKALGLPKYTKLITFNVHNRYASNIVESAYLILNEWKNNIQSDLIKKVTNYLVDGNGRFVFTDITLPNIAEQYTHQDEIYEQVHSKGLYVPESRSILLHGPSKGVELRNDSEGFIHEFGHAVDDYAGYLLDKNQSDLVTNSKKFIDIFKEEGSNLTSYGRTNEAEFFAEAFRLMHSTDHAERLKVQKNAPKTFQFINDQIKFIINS
Autofluor counter = counter-screen for toxin protease inhibitors: compound fluorescence; fluorescence intensity (no concentration beside the values); hit rate 3.1% among 360,000; compound autofluorescence counterscreen, microsphere flow cytometry; stronger effect = higher value; in the data active means fluorescence intensity above about 16000; inconclusive means no clear call, values can overlap the other calls
MazEF act = activators of E. coli MazEF toxin-antitoxin RNase; P0AE70; FAM/BHQ RNA-DNA oligo cleavage fluorescence, 5 h; activation, % at 20 µM; hit rate 0.32% among 350,000; AID 504720; in the data active means activation above about 50%
BoNT F protease = blocks Botulinum neurotoxin F light chain protease; Multiplex microsphere protease cleavage assay, flow cytometry; inhibition, % at 10 µM; hit rate 0.22% among 360,000; AID 588497; in the data active means inhibition above about 35%, passing the limit was not always enough; inconclusive means no clear call, values can overlap the other calls; further: plate controls were buffer without enzyme for full effect and enzyme alone for no effect
Active calls of the source: *; ? = inconclusive; . = not tested or not shown. Only some compounds are listed: those with a hit (about 3.7% of all), similar ones and a draw of the others. Unless noted, no stated cut-off is given here; in the data, active means inhibition above about 30%; inconclusive means no clear call, values can overlap the other calls; inactive means below that.

SMILES	BoNT-A LC inh2	Anthrax LF inh2	Autofluor counter	MazEF act	BoNT F protease
COc1cc2nc(SCc3ccc(Cl)cc3Cl)n(Cc3cccs3)c(=N)c2cc1OC	0	-4	20638*	-7	-1
CCn1c(C(=O)NCCCN2CCc3ccccc3C2)cc2sccc21	-1	-2	24380*	-9	-3
COC(=O)Cn1ccc(-c2ccc(Cl)cc2)c(C#N)c1=O	-2	0	4288	1	-8
COc1ccc(/C(C)=C2/SC(=S)N(CCC(=O)O)C2=O)cc1	?	1	19144*	-7	2
CNc1cccnc1C=NNC(N)=S	-1	0	2963	-28	-9
O=c1[nH]c(=O)n(Cc2ccccc2)c(O)c1C=NCCCn1ccnc1	-1	-6	2209	-16	-6
CCN(CC)c1ccc(C(=O)NNC(=O)C2CSC3(C)CCC(=O)N23)cc1 (stereo not drawn)	1	1	4654	0	16
O=C1CS/C(=N\C(=O)N2c3ccccc3Sc3ccccc32)N1	-1	1	24179*	12	-3
CCOc1ccccc1N=c1oc2cc(O)ccc2cc1C(=O)NCC1CCCO1 (stereo not drawn)	-1	-5	16487*	-7	-3
Cc1ccc(S(=O)(=O)NN=CC=CC=NNS(=O)(=O)c2ccc(C)cc2)cc1	-1	-5	3991	5	-8
c1ccc2cc(Sc3ncnc4c3oc3ccccc34)ccc2c1	1	-2	6000	3	-4
O=C(CSc1ncccc1-c1nc2ccccc2[nH]1)N1CCN(c2ccccc2F)CC1	5	-4	17934*	-3	4
CCCC(=O)CN1C(=O)C2(OCCO2)c2ccccc21	-1	-3	22726*	6	1
O=C1CCCCC1(c1ccccc1)c1ccccc1	0	1	3404	1	-1
Cc1ccc(C)c(N2CCN(C(=O)CCCOc3cc(=O)n(C)c4ccccc34)CC2)c1	-2	-3	10414	2	-6
Cn1c(NCc2ccco2)nc2ccccc21	?	-3	17845*	-2	12
Cc1cccc(S(=O)(=O)NC(=O)C2(C)CCN2C(=O)Cc2cccs2)c1 (stereo not drawn)	0	-5	3608	.	-4
O=c1c2ccccc2[nH]c2ccc(F)cc12	-1	-1	4010	7	-6
Cc1ccccc1NC(=O)c1ccc(F)c(S(=O)(=O)N2CCN(c3ccccn3)CC2)c1	-4	-3	23271*	2	-4
COc1ccc2nc(NC(=O)CCN3C(=O)c4ccccc4C3=O)sc2c1	?	0	16754*	12	-3
COc1cc(/C=C/C(=O)NCCn2c(C)cc3ccccc32)cc(OC)c1OC	1	0	6130	7	1
Cc1[nH]c(=O)[nH]c(=O)c1NC(=O)c1ccccc1[N+](=O)[O-]	0	-8	3824	4	-7
Cc1cccc(-c2nc(CS(=O)CC(=O)NCCCSC3CCCCC3)c(C)o2)c1 (stereo not drawn)	?	-3	20646*	-2	-2
COc1ccccc1CNC(=O)c1ccc(NC2=NC3CS(=O)(=O)CC3S2)cc1 (stereo not drawn)	0	1	6019	2	4
CC(C)CC1C(=O)N(Cc2cn(CC3CCCCC3)nn2)CCS(=O)(=O)N1Cc1ccc(-c2cccc(CO)c2)cc1 (stereo not drawn)	0	2	3410	-3	-6
SMILES	BoNT-A LC inh2	Anthrax LF inh2	Autofluor counter	MazEF act	BoNT F protease
CCOC(=O)c1cc(-c2ccc(C)cc2)n(CCC(=O)NCCN(C)C)c1C	0	-6	22889*	9	-2
C=CCn1c(N)c(-c2nc3ccccc3n2C)sc1=S	11	14	22610*	1	1
Cn1c2c(c(=O)n1-c1ccccc1)CSCC2	0	1	6153	2	0
COc1ccc(-c2nn3c(COc4ccccc4)nnc3s2)cc1OC	-2	-4	17330*	8	-3
O=C(CCCn1c(=S)[nH]c2ccc(Br)cc2c1=O)N1CCN(c2ccccn2)CC1	-2	-7	16819*	-11	-6
COc1cc(C2C(C#N)=C(N)Oc3n[nH]c(-c4cccs4)c32)cc(OC)c1O (stereo not drawn)	-1	1	3681	60*	0
